From PubChem BioAssay AID1259374 (The Scripps Research Institute Molecular Screening Center, 2018) come the findings set out here.

The campaign covered roughly 650,000 compounds. About 5,900 (0.91%) were called active. The sample as a whole holds a higher share of actives than the screen did. A number with no mark means an inactive call. Rule as the data show it: active = inhibition above about 50%; inactive = the rest.

In general, inhibition refers to the change of the read-out against control, counted positive when it falls.

The test deals with Microphthalmia-associated transcription factor (Homo sapiens) (UniProt O75030). Briefly: MITF inhibitors, primary screen, biochemical, AlphaScreen, human (AID 1259374).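 Also: 0% = vehicle wells with protein.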 The settings on record: AlphaScreen MITF homodimerization, bead proximity signal; at 2.6 µM; hits give high values. On the technique in general: Bead proximity is the source of the signal in Alpha formats.
Sequence of Microphthalmia-associated transcription factor (Homo sapiens) (O75030 whole entry, looked up): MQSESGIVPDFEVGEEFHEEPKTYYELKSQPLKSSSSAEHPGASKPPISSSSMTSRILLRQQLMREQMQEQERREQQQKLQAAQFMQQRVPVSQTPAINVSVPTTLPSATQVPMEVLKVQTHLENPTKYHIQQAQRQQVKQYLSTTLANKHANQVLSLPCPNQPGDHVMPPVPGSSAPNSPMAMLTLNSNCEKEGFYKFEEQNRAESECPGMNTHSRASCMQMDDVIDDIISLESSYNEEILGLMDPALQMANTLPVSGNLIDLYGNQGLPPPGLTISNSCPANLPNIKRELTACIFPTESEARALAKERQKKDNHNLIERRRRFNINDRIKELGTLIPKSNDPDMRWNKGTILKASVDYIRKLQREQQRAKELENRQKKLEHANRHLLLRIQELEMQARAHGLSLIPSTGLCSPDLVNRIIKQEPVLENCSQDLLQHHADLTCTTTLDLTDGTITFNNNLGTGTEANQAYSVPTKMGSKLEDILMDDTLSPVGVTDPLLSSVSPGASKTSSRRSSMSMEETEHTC
Turning to `CCOC(=O)C1C2NC(=S)N(c3ccc(F)cc3)C1(C)Oc1c(OCC)cccc12` (configuration not stated), the inhibition is 55.5% (active).

Regarding `CCn1c(C(=O)O)c(CC(=O)N2CCN(Cc3ccccc3)CC2)c2ccccc21`, the inhibition was 3.77%. `COC(NC(=O)c1ccco1)C(Cl)(Cl)Cl` (configuration not stated): the inhibition was 17.3%. Regarding `CCC(CC)N1CCN(Cc2ccc(F)cc2)CC1`, the inhibition is 70.5% (active). Take `CCC(C)N1CCN(Cc2cccc(OC)c2)CC1` (configuration not stated): the inhibition was 63.5% (active).

As to `COc1ccc(CN2CCN(CCO)CC2)c(OC)c1OC`, the inhibition was -8.5%.

Take `Cc1ccc(CN2CCN(Cc3ccccc3[N+](=O)[O-])CC2)cc1`: the inhibition was 59.3% (active). As for `Cn1c(SCCOC(N)=O)nnc1-c1ccc([N+](=O)[O-])cc1`, the figure is 5.78%; as for `Cc1ccccc1N1C(=O)NC(=O)/C(=C\c2cc(C)n(-c3ccccc3C(=O)O)c2C)C1=O`, 15.6%; as for `C(#CC1CC1)CN(C1CCCCC1)C1CCCCC1`, 83.7% (active).

As to `O=C1NC(=S)N(Cc2ccco2)C(=O)/C1=C\c1ccc(-c2ccc([N+](=O)[O-])cc2)o1`, the inhibition was 89.9% (active). As for `CCCC1(CCC)C(=O)NC(=Nc2ccc(OC)cc2)NC1=O`, the inhibition was -6.47%. With `CCC(=O)c1ccc(N2CCN(C)CC2)c(F)c1`, the inhibition was -2.65%. As to `FC1CC2C(Cl)C1NC2(C(F)(F)F)C(F)(F)F` (configuration not stated), the inhibition is -5.25%. In the case of `CCOC(=O)C1C2NC(=S)N(c3ccc(CC)cc3)C1(C)Oc1c(OC)cccc12` (configuration not stated), the inhibition was 39.5%. `O=C(CN1C2CCC1CC(O)(c1ccccn1)C2)N1c2ccccc2Sc2ccccc21` (configuration not stated): the inhibition is 44.9%. Turning to `CSCCC(NC(=O)c1ccco1)C(=O)OCC(=O)Nc1ccc(C#N)c(Cl)c1` (configuration not stated), the inhibition is 4.56%. Regarding `CCOC(=O)C1=C(N)Oc2cc(C)n(CC)c(=O)c2C12C(=O)N(CC(C)C)c1ccccc12` (configuration not stated), the inhibition was 4.18%.

Regarding `CC(C)CCn1c(=O)c(C(=O)Nc2nc3ccc(F)cc3s2)c(O)c2ccccc21`, the inhibition was 9.2%. For the compound `COc1ccccc1N1C(=O)NC(=O)/C(=C\c2ccc(Cl)cc2Cl)C1=O`, the inhibition is -0.45%. For `O=[N+]([O-])c1ccc(N2CCc3ccccc3C2)c2ccncc12`, the inhibition was 5.66%. Regarding `c1ccc(-c2ccnc3nc4ccccc4n23)cc1`, the inhibition was 7.67%. Turning to `CC(Cc1ccccc1)NC(=O)/C=C/c1ccco1` (configuration not stated), the inhibition is 7.08%. For the compound `COc1ccccc1N1CCN(Cc2cccc(O)c2)CC1`, the inhibition was 24.7%. With `CCOC(=O)C1C2NC(=S)NC1(C)Oc1c(OCC)cccc12` (configuration not stated), the inhibition was -1.57%. Then `O=[N+]([O-])c1ccccc1CN1CCN(Cc2cccc(F)c2)CC1`, with 51.4% (active); and `O=C(CN1CCCC1)c1ccccc1Br`, with -5.43%. For the compound `CCc1nc2ccccc2c(=O)n1-c1ccccc1`, the inhibition is 10.7%. Turning to `Cc1ccccc1OCC(=O)N1CCN(CCNC(=O)c2ccc3c(c2)OCO3)CC1`, the inhibition was -3.05%.

For the compound `c1cc2c(cc1NC1=NCCCS1)OCCO2`, the inhibition was 2.15%. As for `O=C1NC(=S)NC(=O)C1=Cc1ccc(OCc2ccccc2)c(C(=O)O)c1`, the inhibition was 18.7%. On to `CS(=O)(=O)Nc1ccc(C#N)c(Cl)c1`, for which the inhibition is -2.59%. As for `CC12CCC(=O)C=C1CC[C@@H]1[C@@H]2CCC2(C)[C@@H](O)CC[C@@H]12` (some centres not stated), the figure is 3.34%; as for `CN1C(=O)C(=Cc2cn(CC(=O)NCc3ccco3)c3ccccc23)C(=O)N(C)C1=O`, 0.24%. Regarding `COc1cc(CN2CCN(C)CC2)ccc1O`, the inhibition is 41.2%. With `Fc1ccc(N2CCN(Cc3ccccc3F)CC2)cc1`, the inhibition was 12.7%.

With `CC(C)N1CCN(Cc2ccccc2)CC1`, the inhibition is 41%. In the case of `CS(=O)(=O)c1ccc(CC(=O)N2CCN(C(c3ccccc3)c3ccccc3)CC2)cc1`, the inhibition is 7.6%. Take `CN1CCN(c2cc3[nH]c(=S)[nH]c3cc2F)CC1`: the inhibition is -8%. In the case of `C=CCN1C(=O)/C(=C\c2cccn2-c2cccc([N+](=O)[O-])c2)C(=O)NC1=S`, the inhibition was 44.6%. Regarding `CN(CC#CC1CC2CCC1C2)C1CCCCC1` (configuration not stated), the inhibition is -0.53%.

For the compound `O=[N+]([O-])c1ccc(N2CCCCC2)c2cccnc12`, the inhibition is 27.4%. Turning to `Cc1cc(/C=C2/C(=O)NC(=O)N(Cc3ccco3)C2=O)c(C)n1-c1ccc(C(=O)O)cc1`, the inhibition is 80.4% (active). As to `COc1ccc(CN2CCN(c3ccccc3F)CC2)c(O)c1`, the inhibition was 21.3%. On to `N#CC1=C(N)Oc2c(c(=O)oc3ccccc23)C1c1ccc([N+](=O)[O-])s1` (configuration not stated), for which the inhibition was 2.54%.

Regarding `CCn1c(=O)n(CC2CS2)c2ccccc21` (configuration not stated), the inhibition is -0.54%. For `COc1cccc(CN2CCN(C(=O)COc3ccccc3)CC2)c1OC`, the inhibition was 43.9%.

Take `COc1ccc(CN2CCN(Cc3ccccc3)CC2)cc1C`: the inhibition is 50.8% (active). For `Cc1cnc2nc3c(cc2c1)CN(Cc1cccnc1)CC3`, the inhibition is -8.7%. For `O=[N+]([O-])c1ccc(CNCCc2c[nH]c3ccccc23)cc1`, the inhibition is 25.3%. For `COc1ccccc1CN1CCN(Cc2ccc(Br)cc2)CC1`, the inhibition is 77.5% (active). For the compound `CCC(C)N1CCN(Cc2ccc(SC)cc2)CC1` (configuration not stated), the inhibition is 65.1% (active). Then `CN1CCN(Cc2ccc(F)cc2)CC1CCO` (configuration not stated), with -5.75%; and `CN1CN/C(=N\[N+](=O)[O-])N(Cc2ccco2)C1`, with -9.51%. `Fc1ccc(CN2CCN(c3ccccc3)CC2)cc1F`: the inhibition is 40.2%. As to `O=C1NC(=S)NC(=O)C1=Cc1ccc(-c2ccccc2)o1`, the inhibition was 31.6%. For `COc1cc(CN2CCN(c3ccccc3)CC2)cc(OC)c1`, the inhibition is 5.15%.
